# Measurements published in PubChem BioAssay.
# Unmarked numbers belong to inactive results. Activity calls are given as the source filed them.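 Rule for the calls, unless noted: active = mean inhibition over 43.08%, the solvent-only control mean plus 3 SD; inactive = the rest.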
# Assays:
# [1] = target: Nuclear receptor coactivator 3 (Homo sapiens) (UniProt Q9Y6Q9); assay: SRC3 coactivator transcriptional activity inhibitors, confirmation, cell-based, luminescence, quadruplicate (AID 588792); conditions: HEK293 GAL4-SRC3 luciferase reporter, at 3.6 µM, hits give high values;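 note: 0% = DMSO treated cells and 100% = gossypol at 36 µM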
# [2] = system: transactivating tegument protein VP16 (Human herpesvirus 1), Gal4-VP16 luciferase reporter; assay: VP16 transactivation inhibitors, counter-screen for SRC3 inhibitor project, cell-based, luminescence, high throughput (AID 588794; in the data active = inhibition above about 30%); conditions: mammalian cells, VP16-driven luciferase reporter luminescence; at 3.6 µM; hits give high values
# [3] = target: Nuclear receptor coactivator 1 (Homo sapiens) (UniProt Q15788); assay: SRC1 coactivator transcriptional activity inhibitors, confirmation, cell-based, luminescence, quadruplicate (AID 588820;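 active = mean inhibition above 46.68%, the untreated control wells mean plus 3 SD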;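 note: 0% = DMSO wells and 100% = gossypol 36 µM treated wells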); conditions: HEK293 GAL4-SRC1 luciferase reporter, at 3.6 µM, hits give high values
# [4] = VP16 transactivation inhibitors, counter-screen for SRC1 inhibitor project, cell-based, luminescence, high throughput (AID 588824; in the data active = inhibition above about 25%); conditions: cell-based VP16 transactivation luciferase luminescence; at 3.6 µM; hits give high values
# [5] = StAR promoter reporter inhibitors, counter-screen for LRH-1 inverse agonist project, cell-based, luminescence, high throughput (AID 651611; in the data active = inhibition above about 28%); conditions: StAR promoter luciferase reporter counterscreen, at 3.6 µM, hits give high values
# [6] = target: Nuclear receptor subfamily 5 group A member 2 (Homo sapiens) (UniProt O00482); assay: LRH-1 (NR5A2) inverse agonists, retest, confirmation, cell-based, luminescence (AID 651613; in the data active = inhibition above about 42%;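 note: HEK293T cells co-transfected with LRH-1 and StAR promoter luciferase reporter; 0% = vehicle wells and 100% = parental cells lacking receptor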); conditions: cell-based LRH-1 luciferase reporter, inverse agonism; at 3.6 µM; hits give high values
# [7] = target: Steroidogenic factor 1 (Homo sapiens) (UniProt Q13285); assay: SF1 (NR5A1) inverse agonists, counter-screen for LRH-1 inverse agonist project, cell-based, luminescence, high throughput (AID 651614; in the data active = inhibition above about 44%;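 note: cells cotransfected with StAR promoter reporter and SF1 expression vector; 0% = vehicle on cells with receptor and 100% = vehicle on cells lacking receptor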); conditions: cell-based SF1 luciferase reporter, at 3.6 µM, hits give high values
# [8] = VP16 transactivation reporter inhibitors, counter-screen for LRH-1 inverse agonist project, cell-based, luminescence, high throughput (AID 651615; in the data active = inhibition above about 33%); conditions: Gal4-VP16 luciferase reporter cells, at 3.6 µM, hits give high values
# Nuclear receptor coactivator 3 (Homo sapiens), sequence (Q9Y6Q9 whole entry, looked up, the tested form may be a part): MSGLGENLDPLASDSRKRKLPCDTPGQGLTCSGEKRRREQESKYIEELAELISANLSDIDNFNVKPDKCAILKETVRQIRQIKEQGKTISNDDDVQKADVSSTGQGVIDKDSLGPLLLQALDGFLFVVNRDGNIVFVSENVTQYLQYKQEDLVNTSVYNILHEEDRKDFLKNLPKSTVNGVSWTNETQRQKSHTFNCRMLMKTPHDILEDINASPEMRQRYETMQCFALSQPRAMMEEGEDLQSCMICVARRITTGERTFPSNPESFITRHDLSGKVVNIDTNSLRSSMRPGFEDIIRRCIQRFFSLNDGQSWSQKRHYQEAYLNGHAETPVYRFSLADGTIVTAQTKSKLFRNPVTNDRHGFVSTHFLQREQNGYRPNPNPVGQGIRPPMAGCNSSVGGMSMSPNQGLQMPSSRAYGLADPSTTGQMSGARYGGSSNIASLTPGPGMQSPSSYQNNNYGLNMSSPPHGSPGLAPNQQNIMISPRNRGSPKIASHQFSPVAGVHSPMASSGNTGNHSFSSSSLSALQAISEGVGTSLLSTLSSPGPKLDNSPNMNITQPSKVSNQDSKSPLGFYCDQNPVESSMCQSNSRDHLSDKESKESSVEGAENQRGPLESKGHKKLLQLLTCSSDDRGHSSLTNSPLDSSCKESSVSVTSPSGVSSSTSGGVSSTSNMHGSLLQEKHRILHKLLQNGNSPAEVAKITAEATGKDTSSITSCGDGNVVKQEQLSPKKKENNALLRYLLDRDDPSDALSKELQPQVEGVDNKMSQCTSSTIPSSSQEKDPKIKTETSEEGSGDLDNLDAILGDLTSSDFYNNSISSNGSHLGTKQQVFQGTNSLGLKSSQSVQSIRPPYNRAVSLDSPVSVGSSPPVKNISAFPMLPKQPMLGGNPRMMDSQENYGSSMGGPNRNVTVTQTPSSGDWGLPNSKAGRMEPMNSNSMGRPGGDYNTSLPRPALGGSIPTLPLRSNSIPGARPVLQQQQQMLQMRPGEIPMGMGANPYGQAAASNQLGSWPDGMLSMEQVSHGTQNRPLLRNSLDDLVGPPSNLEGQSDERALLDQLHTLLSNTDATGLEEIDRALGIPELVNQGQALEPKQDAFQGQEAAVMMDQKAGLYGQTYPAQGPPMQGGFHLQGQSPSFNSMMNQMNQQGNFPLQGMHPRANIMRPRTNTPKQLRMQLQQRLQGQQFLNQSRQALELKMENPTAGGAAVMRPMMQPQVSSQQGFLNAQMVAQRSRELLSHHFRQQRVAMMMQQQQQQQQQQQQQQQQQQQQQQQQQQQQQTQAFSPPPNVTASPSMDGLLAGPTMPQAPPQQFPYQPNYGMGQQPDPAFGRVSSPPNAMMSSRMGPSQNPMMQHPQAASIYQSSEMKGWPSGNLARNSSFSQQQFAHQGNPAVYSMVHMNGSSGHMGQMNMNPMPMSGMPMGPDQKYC
# Nuclear receptor coactivator 1 (Homo sapiens), sequence (Q15788 whole entry, looked up, the tested form may be a part): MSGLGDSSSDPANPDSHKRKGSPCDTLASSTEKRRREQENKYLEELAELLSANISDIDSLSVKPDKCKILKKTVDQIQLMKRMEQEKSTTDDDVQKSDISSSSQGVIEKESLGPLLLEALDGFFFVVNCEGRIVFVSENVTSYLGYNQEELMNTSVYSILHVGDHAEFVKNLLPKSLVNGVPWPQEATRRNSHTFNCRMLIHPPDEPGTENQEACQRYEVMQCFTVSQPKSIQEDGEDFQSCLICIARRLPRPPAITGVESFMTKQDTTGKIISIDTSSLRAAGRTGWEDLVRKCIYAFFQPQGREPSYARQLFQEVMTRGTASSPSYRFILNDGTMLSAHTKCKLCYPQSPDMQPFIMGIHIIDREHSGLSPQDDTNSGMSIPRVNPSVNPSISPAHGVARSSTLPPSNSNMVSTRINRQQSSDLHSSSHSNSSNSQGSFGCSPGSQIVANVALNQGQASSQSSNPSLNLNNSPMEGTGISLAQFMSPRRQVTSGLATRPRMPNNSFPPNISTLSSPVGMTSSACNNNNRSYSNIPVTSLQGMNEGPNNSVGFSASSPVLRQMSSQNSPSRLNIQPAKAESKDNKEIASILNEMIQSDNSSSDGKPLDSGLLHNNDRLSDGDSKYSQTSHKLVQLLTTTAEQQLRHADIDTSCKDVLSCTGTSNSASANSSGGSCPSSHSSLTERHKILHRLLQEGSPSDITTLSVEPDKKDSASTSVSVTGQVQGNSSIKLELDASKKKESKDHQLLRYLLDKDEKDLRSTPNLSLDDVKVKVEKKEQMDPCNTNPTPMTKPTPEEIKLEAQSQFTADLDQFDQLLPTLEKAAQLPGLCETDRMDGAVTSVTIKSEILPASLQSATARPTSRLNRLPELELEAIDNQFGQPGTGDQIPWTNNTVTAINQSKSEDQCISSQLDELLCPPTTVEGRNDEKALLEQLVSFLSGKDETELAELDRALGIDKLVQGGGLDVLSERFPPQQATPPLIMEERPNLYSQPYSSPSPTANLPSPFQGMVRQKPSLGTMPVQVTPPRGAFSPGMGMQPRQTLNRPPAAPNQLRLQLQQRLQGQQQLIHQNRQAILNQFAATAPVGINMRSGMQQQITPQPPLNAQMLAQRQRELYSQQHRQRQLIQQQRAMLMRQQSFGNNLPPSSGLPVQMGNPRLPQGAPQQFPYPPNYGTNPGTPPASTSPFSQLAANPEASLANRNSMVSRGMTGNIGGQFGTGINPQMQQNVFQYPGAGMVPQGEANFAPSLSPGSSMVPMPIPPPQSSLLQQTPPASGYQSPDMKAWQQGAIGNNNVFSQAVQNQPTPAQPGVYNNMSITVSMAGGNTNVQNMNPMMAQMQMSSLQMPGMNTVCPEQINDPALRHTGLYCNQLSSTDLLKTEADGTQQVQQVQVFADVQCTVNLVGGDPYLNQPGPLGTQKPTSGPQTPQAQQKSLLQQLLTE
# Nuclear receptor subfamily 5 group A member 2 (Homo sapiens), sequence (O00482 whole entry, looked up): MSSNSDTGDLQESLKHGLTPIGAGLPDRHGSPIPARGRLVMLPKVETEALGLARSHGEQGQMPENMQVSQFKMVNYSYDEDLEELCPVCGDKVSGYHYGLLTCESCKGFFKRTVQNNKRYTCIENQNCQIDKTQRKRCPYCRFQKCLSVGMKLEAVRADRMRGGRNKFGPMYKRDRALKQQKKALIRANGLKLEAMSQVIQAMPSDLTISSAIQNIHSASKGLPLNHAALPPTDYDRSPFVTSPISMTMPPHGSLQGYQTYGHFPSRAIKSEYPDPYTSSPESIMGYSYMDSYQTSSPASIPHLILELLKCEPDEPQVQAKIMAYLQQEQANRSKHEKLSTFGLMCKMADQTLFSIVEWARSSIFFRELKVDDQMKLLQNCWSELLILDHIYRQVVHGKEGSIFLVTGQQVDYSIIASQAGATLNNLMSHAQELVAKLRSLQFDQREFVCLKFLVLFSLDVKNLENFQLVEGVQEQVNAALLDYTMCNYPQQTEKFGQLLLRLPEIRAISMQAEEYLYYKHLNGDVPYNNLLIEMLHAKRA
# Steroidogenic factor 1 (Homo sapiens), sequence (Q13285 whole entry, looked up, the tested form may be a part): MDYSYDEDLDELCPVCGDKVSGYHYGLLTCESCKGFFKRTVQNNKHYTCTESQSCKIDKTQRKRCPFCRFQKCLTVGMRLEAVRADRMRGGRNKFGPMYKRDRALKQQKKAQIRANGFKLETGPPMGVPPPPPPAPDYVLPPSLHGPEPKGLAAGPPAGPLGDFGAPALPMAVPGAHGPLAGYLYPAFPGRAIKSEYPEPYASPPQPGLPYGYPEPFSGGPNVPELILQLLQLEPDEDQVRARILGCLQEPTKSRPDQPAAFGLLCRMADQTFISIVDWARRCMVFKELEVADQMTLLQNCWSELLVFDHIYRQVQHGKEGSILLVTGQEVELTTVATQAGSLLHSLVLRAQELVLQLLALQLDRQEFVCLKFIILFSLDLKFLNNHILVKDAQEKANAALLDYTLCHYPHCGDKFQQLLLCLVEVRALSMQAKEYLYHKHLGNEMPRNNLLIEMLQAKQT
structure (smiles),measurement,setting,value
CC(=NCc1ccc2c(c1)OCO2)c1c(O)n(-c2ccccc2)c(=O)[nH]c1=O,inhibition,[1],-6%
same,inhibition,[2],13.8%
Cc1cc(C)cc(NC2=NCCCS2)c1,inhibition,[1],-10.4%
same,inhibition,[2],1.9%
COc1cccc(C(c2nnnn2Cc2ccccc2)N2CCC(n3c(=O)[nH]c4ccccc43)CC2)c1OC (stereo not given),inhibition,[1],25.4%
same,inhibition,[2],8.5%
same,inhibition,[3],-25.2%
same,inhibition,[4],20.2%
CC/C(=N\Nc1ccccc1)c1c(O)[nH]c(=O)[nH]c1=O,inhibition,[1],14.7%
same,inhibition,[2],20.4%
COC(=O)[C@]12OC[C@]34C([C@@H](O)[C@@H]1O)[C@]1(C)CC(=O)C(O)=C(C)[C@@H]1C[C@H]3OC(=O)[C@H](O)[C@@H]24 (stereo not given in full),inhibition,[1],71.6% (active)
same,inhibition,[2],64.2% (active)
same,inhibition,[3],-32.4%
same,inhibition,[4],68.8% (active)
CCn1nc(/C=C/c2ccccc2)nc2c(=O)n(C)c(=O)nc1-2,inhibition,[1],39.2%
same,inhibition,[2],9.67%
O=C(CSC1c2ccccc2-c2ccccc21)N/N=C/c1ccccc1O,inhibition,[1],17.4%
same,inhibition,[2],21.9%
same,inhibition,[3],13.8%
same,inhibition,[4],18%
CCn1c(O)c(C=NCCN2CCOCC2)c(=O)n(CC)c1=S,inhibition,[1],9.7%
same,inhibition,[2],7.94%
COC1=CC2C3Cc4ccc(OC)c(O)c4C2(CCN3C)CC1=O (stereo not given),inhibition,[1],7%
same,inhibition,[2],11.3%
O=c1[nH]c2ccccc2n1C1CCN(C(CCc2ccccc2)c2nnnn2C2CCCCC2)CC1 (stereo not given),inhibition,[1],11.8%
same,inhibition,[2],12.5%
same,inhibition,[3],2.31%
same,inhibition,[4],-5.85%
CCCCn1c(O)c(C(C)=Nc2ccc(C(=O)O)cc2)c(=O)[nH]c1=O,inhibition,[1],1.79%
same,inhibition,[2],12.1%
CSCCC(c1nnnn1-c1ccc2c(c1)OCCO2)N1CCC(n2c(=O)[nH]c3ccccc32)CC1 (stereo not given),inhibition,[1],15%
same,inhibition,[2],14.7%
same,inhibition,[3],-22.6%
same,inhibition,[4],20.9%
Cc1[nH]nc2ccc(-c3cncc(OC[C@@H](N)Cc4c[nH]c5ccccc45)c3)cc12,inhibition,[1],98.5% (active)
same,inhibition,[2],97.1% (active)
same,inhibition,[3],93.5% (active)
same,inhibition,[4],97.3% (active)
O=c1[nH]c2ccccc2n1C1CCN(C(c2cccs2)c2nnnn2Cc2ccccc2)CC1 (stereo not given),inhibition,[1],32.3%
same,inhibition,[2],36.7% (active)
same,inhibition,[3],0.46%
same,inhibition,[4],32.5% (active)
COc1ccc(-n2nnnc2C(c2cccc3ccccc23)N2CCC(n3c(=O)[nH]c4ccccc43)CC2)cc1 (stereo not given),inhibition,[1],-24.1%
same,inhibition,[2],4.21%
Cc1cccc(C)c1-n1nnnc1C(c1cc2ccccc2o1)N1CCC(n2c(=O)[nH]c3ccccc32)CC1 (stereo not given),inhibition,[1],23.8%
same,inhibition,[2],41.3% (active)
same,inhibition,[3],7.31%
same,inhibition,[4],25.9% (active)
COc1cc2cc(C(=O)N3CC(COS(C)(=O)=O)c4ccc(O)cc43)[nH]c2c(OC)c1OC (stereo not given),inhibition,[1],97.5% (active)
same,inhibition,[2],96.2% (active)
same,inhibition,[3],96% (active)
same,inhibition,[4],95.7% (active)
same,inhibition,[5],98% (active)
same,inhibition,[6],111% (active)
same,inhibition,[7],99.2% (active)
same,inhibition,[8],98.2% (active)
CC(C)CC(NC(=O)CCCNC(=O)CCC(=O)OC1O[C@H]2OC3(C)CC[C@H]4[C@H](C)CCC(C1C)C24OO3)C(=O)O (stereo not given in full),inhibition,[1],54.4% (active)
same,inhibition,[2],77.2% (active)
same,inhibition,[3],53.3% (active)
same,inhibition,[4],76.9% (active)
same,inhibition,[5],72.2% (active)
same,inhibition,[6],101% (active)
same,inhibition,[7],91% (active)
same,inhibition,[8],86.4% (active)
Cc1c2ccncc2c(C)c2c1[nH]c1ccccc12,inhibition,[1],24%
same,inhibition,[2],45.9% (active)
same,inhibition,[3],25.6%
same,inhibition,[4],42.1% (active)
CC(=O)c1c(C)n(C2CCCCC2)c2ccc(O)cc12,inhibition,[1],81.2% (active)
same,inhibition,[2],58.5% (active)
same,inhibition,[3],68.4% (active)
same,inhibition,[4],60.2% (active)
C[C@H]1CCC[C@@H](O)CCC/C=C/c2cc(O)cc(O)c2C(=O)O1,inhibition,[1],61.8% (active)
same,inhibition,[2],63.4% (active)
same,inhibition,[3],29.2%
same,inhibition,[4],56.1% (active)
CSCCC(c1nnnn1Cc1ccccc1)N1CCC(n2c(=O)[nH]c3ccccc32)CC1 (stereo not given),inhibition,[1],52.8% (active)
same,inhibition,[2],46.3% (active)
same,inhibition,[3],36.4%
same,inhibition,[4],44.5% (active)
